Laboratory results taken from PubChem BioAssay (NCI).
This is part of a sample that, as a whole, favours compounds with a hit. Of some 79,000 tested, about 15% had one in any assay. Activity calls are given as the source filed them. No stated cut-off is given here; in the data, active means growth inhibition above about 70%; inactive means the rest.

How the values were obtained:
[1] = NCI Yeast Anticancer Drug Screen. Data for the rad52 strain (AID 147);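 further: 0% = growth of vehicle-treated control cultures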; conditions: S. cerevisiae rad52 mutant growth inhibition, active compounds read high
In short: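 Read-out: growth inhibition versus vehicle-treated controls. Cells were a DNA repair-deficient yeast strain treated with compounds.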

[2] = NCI Yeast Anticancer Drug Screen. Data for the wt1 strain (AID 149);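 further: 0% = growth of vehicle-treated wt1 cultures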; conditions: S. cerevisiae wt1 strain (SPY 50644) growth inhibition, active compounds read high
In short: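 Each compound is tested on wt1 yeast and the loss of growth versus vehicle gives the inhibition value.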

[3] = NCI Yeast Anticancer Drug Screen. Data for the rad50EPP+ strain (AID 151);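 further: 0% = growth of vehicle-treated control cultures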; conditions: S. cerevisiae rad50 mutant strain, active compounds read high
In short: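 Growth inhibition read against vehicle controls in rad50EPP+ yeast, a strain altered in DNA damage repair, after compound exposure.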

[4] = NCI Yeast Anticancer Drug Screen. Data for the mgt1 strain (AID 153); conditions: S. cerevisiae mgt1 mutant growth inhibition, active compounds read high
In short: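 mgt1 yeast grown with test compound; read-out is growth inhibition versus vehicle-treated cultures.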

[5] = NCI Yeast Anticancer Drug Screen. Data for the rad50 strain (AID 155);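 further: 0% = growth of vehicle-only cultures of the same strain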; conditions: S. cerevisiae rad50 strain growth inhibition, active compounds read high
In short: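 Vehicle-treated cultures provide the reference for the growth inhibition reported for compound-exposed, repair-deficient yeast.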

[6] = NCI Yeast Anticancer Drug Screen. Data for the mec2-1 strain (AID 157); conditions: S. cerevisiae mec2-1 strain, active compounds read high
In short: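 Yeast mec2-1 mutant treated with compound. Readout: growth inhibition vs vehicle controls.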

[7] = NCI Yeast Anticancer Drug Screen. Data for the rad14 strain (AID 159);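 further: 0% = growth of vehicle-treated control cultures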; conditions: S. cerevisiae rad14 strain growth inhibition, active compounds read high
In short: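 Inhibition of growth is reported for a repair-deficient yeast mutant following compound treatment, calculated relative to cultures that received vehicle.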

[8] = NCI Yeast Anticancer Drug Screen. Data for the sgs1 mgt1 strain (AID 161);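 further: 0% = growth of cultures given vehicle only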; conditions: S. cerevisiae sgs1 mgt1 strain, active compounds read high
In short: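 Test agents were incubated with a DNA-repair-mutant yeast strain. Growth was then read and compared against vehicle-treated controls.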

[9] = NCI Yeast Anticancer Drug Screen. Data for the CLN2oe strain (AID 163);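 further: 0% = growth of vehicle-only control cultures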; conditions: S. cerevisiae CLN2oe strain, active compounds read high
In short: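 Read-out: yeast growth inhibition, expressed relative to vehicle-only controls. The strain bears an engineered cell-cycle alteration.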

[10] = NCI Yeast Anticancer Drug Screen. Data for the cln2 rad14 strain (AID 165);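 further: 0% = growth equal to vehicle treated cultures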; conditions: S. cerevisiae cln2 rad14 strain, active compounds read high
In short: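 cln2 rad14 yeast strain; compound exposure; growth inhibition read vs vehicle controls.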

[11] = NCI Yeast Anticancer Drug Screen. Data for the bub3 strain (AID 167); conditions: S. cerevisiae bub3 mutant strain, active compounds read high
In short: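 Mutant yeast screening strain plus compound; vehicle-treated cultures serve as the 0% inhibition reference.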

[12] = NCI Yeast Anticancer Drug Screen. Data for the mlh1 strain (AID 171);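 further: 0% = growth of vehicle-treated control cultures of the same strain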; conditions: S. cerevisiae mlh1 strain growth inhibition, active compounds read high
In short: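 Read-out: growth inhibition versus vehicle controls. Strain: engineered yeast with a defined DNA repair or cell cycle defect, compound-treated.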

[13] = NCI Yeast Anticancer Drug Screen. Data for the sgs1 strain (AID 173);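 further: 0% = growth of vehicle-only control cultures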; conditions: S. cerevisiae sgs1 mutant, active compounds read high
In short: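 Read-out: yeast growth inhibition relative to vehicle controls, following compound exposure of a strain with a defined DNA repair/cell cycle alteration.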

[14] = NCI Yeast Anticancer Drug Screen. Data for the mlh1 rad18 strain (AID 175); conditions: S. cerevisiae mlh1 rad18 strain growth inhibition, active compounds read high
In short: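 Yeast w/ defined DNA-repair lesions; compound exposure; growth vs vehicle controls → % inhibition.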

[15] = NCI Yeast Anticancer Drug Screen. Data for the rad18 strain (AID 177); conditions: S. cerevisiae rad18 mutant growth inhibition, active compounds read high
In short: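 Readout: growth inhibition vs vehicle controls. Cells: genetically altered yeast strain, DNA repair defect.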

[16] = at 5.0 µM (retest, dose inferred, filed as 0.5)
[17] = at 50.0 µM (retest, dose inferred, filed as 5.0)

Measured: growth inhibition

COc1cc(N)ccc1Nc1c2ccccc2nc2ccccc12
active: [1]; at 11.0 µM 70% | [1]; at 33.0 µM 82% | [1]; at 100.0 µM 86% | [3]; at 100.0 µM 88% | [4]; at 100.0 µM 89% | [5]; [16] 90% | [5]; at 11.0 µM 74% | [5]; at 33.0 µM 89% | [5]; [17] 95% | [5]; at 100.0 µM 91% | [6]; [17] 92% | [6]; at 100.0 µM 84% | [8]; [17] 97% | [8]; at 50.0 µM 84.9% | [9]; at 100.0 µM 81% | [10]; [17] 83% | [10]; at 50.0 µM 80.8% | [11]; [17] 86% | [11]; at 100.0 µM 85% | [12]; at 100.0 µM 80% | [13]; at 100.0 µM 92% | [14]; [16] 81% | [14]; [17] 94% | [15]; at 100.0 µM 82%
inactive: [1]; at 1.2 µM -4% | [1]; at 3.7 µM 33% | [2]; at 1.2 µM -17% | [2]; at 3.7 µM -16% | [2]; at 11.0 µM -19% | [2]; at 33.0 µM -17% | [2]; at 100.0 µM 69% | [3]; at 1.2 µM -9% | [3]; at 3.7 µM -11% | [3]; at 11.0 µM 10% | [3]; at 33.0 µM 59% | [4]; at 1.2 µM 2% | [4]; at 3.7 µM 25% | [4]; at 11.0 µM 32% | [4]; at 33.0 µM 51% | [5]; at 1.2 µM 6% | [5]; at 3.7 µM 32% | [5]; at 50.0 µM 36.3% | [6]; at 1.2 µM -45% | [6]; at 3.7 µM -30% | [6]; [16] 20% | [6]; at 11.0 µM -27% | [6]; at 33.0 µM 2% | [6]; at 50.0 µM 42.4% | [7]; at 1.2 µM -43% | [7]; at 3.7 µM -25% | [7]; at 11.0 µM -5% | [7]; at 33.0 µM 13% | [7]; at 100.0 µM 66% | [8]; [16] 58% | [9]; at 1.2 µM 29% | [9]; at 3.7 µM 11% | [9]; at 11.0 µM 6% | [9]; at 33.0 µM 29% | [10]; [16] 40% | [11]; at 1.2 µM 8% | [11]; at 3.7 µM 15% | [11]; [16] 42% | [11]; at 11.0 µM 14% | [11]; at 33.0 µM 28% | [11]; at 50.0 µM 63% | [12]; at 1.2 µM -24% | [12]; at 3.7 µM -15% | [12]; at 11.0 µM -16% | [12]; at 33.0 µM 11% | [13]; at 1.2 µM -16% | [13]; at 3.7 µM 1% | [13]; at 11.0 µM -4% | [13]; at 33.0 µM 36% | [14]; at 50.0 µM 65.7% | [15]; at 1.2 µM -2% | [15]; at 3.7 µM -11% | [15]; at 11.0 µM -4% | [15]; at 33.0 µM 7%

O=C1c2ccccc2CCC1(Br)Br
active: [1]; at 11.0 µM 81% | [1]; at 33.0 µM 99% | [1]; at 100.0 µM 99% | [2]; at 33.0 µM 99% | [2]; at 100.0 µM 99% | [3]; at 3.7 µM 82% | [3]; at 11.0 µM 97% | [3]; at 33.0 µM 99% | [3]; at 100.0 µM 99% | [4]; at 33.0 µM 99% | [4]; at 100.0 µM 99% | [5]; at 33.0 µM 99% | [5]; [17] 99% | [5]; at 50.0 µM 99.2% | [5]; at 100.0 µM 99% | [6]; at 11.0 µM 76% | [6]; at 33.0 µM 99% | [6]; [17] 100% | [6]; at 50.0 µM 99.3% | [6]; at 100.0 µM 99% | [7]; at 33.0 µM 99% | [7]; at 100.0 µM 99% | [8]; [17] 99% | [8]; at 50.0 µM 99.2% | [9]; at 11.0 µM 93% | [9]; at 33.0 µM 99% | [9]; at 100.0 µM 99% | [10]; [17] 100% | [10]; at 50.0 µM 99.4% | [11]; at 11.0 µM 74% | [11]; at 33.0 µM 99% | [11]; [17] 99% | [11]; at 50.0 µM 99.2% | [11]; at 100.0 µM 99% | [12]; at 11.0 µM 72% | [12]; at 33.0 µM 99% | [12]; at 100.0 µM 99% | [13]; at 11.0 µM 76% | [13]; at 33.0 µM 99% | [13]; at 100.0 µM 99% | [14]; [16] 85% | [14]; [17] 99% | [14]; at 50.0 µM 99.3% | [15]; at 11.0 µM 75% | [15]; at 33.0 µM 99% | [15]; at 100.0 µM 99%
inactive: [1]; at 1.2 µM 11% | [1]; at 3.7 µM 27% | [2]; at 1.2 µM 1% | [2]; at 3.7 µM 11% | [2]; at 11.0 µM 36% | [3]; at 1.2 µM 55% | [4]; at 1.2 µM 2% | [4]; at 3.7 µM 11% | [4]; at 11.0 µM 53% | [5]; at 1.2 µM 11% | [5]; at 3.7 µM 22% | [5]; [16] 50% | [5]; at 11.0 µM 69% | [6]; at 1.2 µM 9% | [6]; at 3.7 µM 21% | [6]; [16] 21% | [7]; at 1.2 µM 7% | [7]; at 3.7 µM 14% | [7]; at 11.0 µM 51% | [8]; [16] 63% | [9]; at 1.2 µM 9% | [9]; at 3.7 µM 13% | [10]; [16] 18% | [11]; at 1.2 µM 1% | [11]; at 3.7 µM 15% | [11]; [16] 61% | [12]; at 1.2 µM 7% | [12]; at 3.7 µM 13% | [13]; at 1.2 µM 13% | [13]; at 3.7 µM 23% | [15]; at 1.2 µM 13% | [15]; at 3.7 µM 23%
